This is a sample that favours compounds with a hit; in the whole collection about 4.3% have one here.
MITF TRPM1 HTS = activators of MITF-driven TRPM1 promoter reporter, primary screen, cell-based, SK-MEL-5, luciferase, single point; activation, % at 12.5 µM; AID 588334, 2011; SK-MEL-5 TRPM1-promoter luciferase, 24 h; % of positive control, neutral wells = 0; hit rate 0.75% among 300,000;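 active means mean activation of at least 80% with every replicate also reaching 80%; inconclusive means mean reaches 80% but some replicate falls short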;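 further: 0% = neutral control wells and 100% = parthenolide positive control wells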
esBAF inh = Bmi1 luciferase reporter increase in mESCs, primary screen, esBAF inhibitor project, mouse ES cells, Bmi1 luciferase knock-in, single point; 24 h; 100% = twice the neutral-well signal; reporter increase, % at 12.5 µM; hit rate 2% among 350,000; AID 602393, 2012; in the data active means activation above about 40%; inconclusive means no clear call, values can overlap the other calls;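 further: 0% = median of the plate's neutral control wells and 100% = double that signal; a rise in the Bmi1 reporter signal indicates esBAF inhibition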
HSF1 inhib = HSF1 inhibitors in luciferase reporter cells, primary screen, cell-based, NIH3T3, luminescence; hit rate 0.77% among 300,000; NIH3T3-HGL HSE-luciferase, MG132-induced, luminescence 8 h; active compounds read low; activity change, negative = inhibition, % at 7.5 µM (by protocol); AID 2098, 2009;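 active means more than half of replicate wells show activity change below -50%, luminescence cut by over half; inconclusive means some wells, but at most half, below -50%; inactive means no replicate well below -50%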;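 further: luciferase reports HSF-1 transcriptional activity via heat shock element; 0% = median of DMSO wells and -100% = zero luminescence signal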
HSF-1 act = HSF-1 activators, primary screen, NIH3T3-HGL cells, MG132 stress, luminescence, single point. NIH3T3-HGL HSF-1 luciferase reporter, 8 h; 100% = twice DMSO control signal. activation, % at 9 µM. hit rate 1.7% among 300,000. AID 504408, 2011;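 active means mean replicate activation of at least 50% with a set share of replicates each reaching 50%; inconclusive means only one of those two conditions met; inactive means mean below 50% and too few replicates reaching it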;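 further: 0% = median of the neutral control wells and 100% = twice that signal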
Wnt act = Wnt/beta-catenin pathway activators, primary screen, cell-based, plate reader, single point | Wnt/beta-catenin reporter cell assay, activator | activation, % at 9.35 µM | hit rate 1.2% among 300,000 | AID 743398, 2014; in the data active means activation above about 30%, passing the limit was not always enough; inconclusive means no clear call, values can overlap the other calls;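 further: 0% = neutral control wells and 100% = positive control wells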
SMARCA2 activ = SMARCA2 (BRM) function activators, primary screen, cell-based, luminescence, high throughput | MG213 cells, MMTV-luciferase reporter, dexamethasone, overnight | activation, % at 9.1 µM | hit rate 1% among 370,000 | AID 652017, 2013; in the data active means activation above about 7.8%;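 further: 0% = vehicle wells and 100% = reference activator wells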
SMARCA2 conf = SMARCA2 (BRM) function activators, confirmation, cell-based, luminescence, triplicate; hit rate 30% among 3,500; AID 652260, 2013; shares compounds with SMARCA2 activ; activation, % at 9.1 µM; MG213 cells, MMTV-luciferase with dexamethasone, overnight; MG213 cells expressing E1A, Rb sequestered; DMSO wells 0%, reference activator 100%;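 active means activation above its plate's cutoff, the mean activation of tested wells plus 3 SD, cut at about 7.9% in these data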
VP16 Luc act = GAL4-VP16 luciferase reporter activation, counter-screen for SMARCA2 (BRM) activator project, cell-based, pG5luc, luminescence, high throughput; shares compounds with SMARCA2 activ; HEK293 GAL4-VP16 pG5luc reporter; scaled: DMSO wells 0%, SAHA wells 100%; activation, % at 9.1 µM; hit rate 41% among 3,500; AID 686939, 2013;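 active means activation above the solvent-only control well mean plus 3 SD, averaged across control plates, cut at about 5.2% in these data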
* = called active by the depositor; u = inconclusive; x = no result given.

SMILES	MITF TRPM1 HTS	esBAF inh	HSF1 inhib	HSF-1 act	Wnt act	SMARCA2 activ	SMARCA2 conf	VP16 Luc act
C[C@H]1CN([C@@H](C)CO)C(=O)c2cc(NC(=O)CCC(F)(F)F)ccc2O[C@@H]1CN(C)S(=O)(=O)c1ccc(Cl)cc1	x	-2.0	x	x	x	x	x	x
CCN=c1sc(C(=O)OC)cc(=O)n1CC	x	-10.6	-3.9	7.5	x	10.6*	8.6*	1.1
Cc1ccc(-c2nn(-c3ccc(F)cc3)cc2C(=O)N2CCN(C3CCS(=O)(=O)C3)CC2)cc1 (stereo unspecified)	1.6	0.6	x	x	-6.9	9.5*	4.3	1.9
Cn1c(NCCN2CCCC2)nc2cc(-c3ccccc3)sc2c1=O	x	19.3	x	x	-0.4	1.7	x	x
CN(c1ccccc1)S(=O)(=O)c1cccc(NC(=O)c2cc3ccccc3oc2=O)c1	28.3	53.5*	13.0	18.0	29.2	11.7*	-0.8	6.3*
Cc1ccc(C(=O)Cn2cncn2)cc1	10.9	-4.0	-1.6	20.5	13.3	10.4*	-1.9	0.5
C[C@@H]1CN([C@@H](C)CO)C(=O)Cc2cc(NC(=O)CCCCCC(=O)Nc3ccccc3N)ccc2O[C@H]1CN(C)S(C)(=O)=O	x	4.3	x	x	x	x	x	x
O=C(c1ccc(Cl)cc1Cl)N1CCOCC1	10.4	-2.9	x	x	-2.6	1.8	x	x
CCOC(=O)c1ccc(COC(=O)c2ccc3c(c2)-c2ccccc2C3=O)cc1	11.3	3.4	1.0	-19.5	0.3	8.9*	-4.1	2.2
N=c1oc2cc(O)ccc2cc1C(=O)Nc1ccc(F)cc1	34.8	16.4	11.3	17.1	u	10.6*	3.9	6.7*
CC(NC(=O)c1cc(COc2ccccc2)on1)c1nccs1 (stereo unspecified)	96.8*	64.4*	23.5	30.1	29.3	10.2*	7.1	15.1*
C/C(=N/NC(=O)c1ccccn1)c1c[nH]c2ccccc12	51.6	54.8*	4.3	25.5	12.4	16.4*	11.6*	3.5
Cc1ccc(C(=O)CNc2cccc([N+](=O)[O-])c2)cc1	29.3	23.9	25.4	49.2	9.1	10.6*	6.8	6.3*
O=C(CCOc1ccccc1F)N1CCN(c2ccccc2O)CC1	20.9	x	9.3	14.5	-10.3	10.0*	5.2	9.1*
C[C@H](CO)N1C[C@H](C)[C@@H](CN(C)C(=O)C2CCC2)Oc2ncc(-c3cccnc3)cc2C1=O	x	-2.2	x	x	x	x	x	x
O=C(c1cc(Cl)ccc1Cl)N1CCOCC1	-15.6	-8.2	-71.9*	-77.6	-1.7	10.5*	8.2*	1.4
C[C@@H]1CN([C@@H](C)CO)C(=O)c2cc(-c3ccccc3F)cnc2O[C@H]1CN(C)C(=O)NC1CCCC1	x	4.7	x	x	x	x	x	x
CCC(=O)N[C@H]1CC[C@@H](CCNS(=O)(=O)c2ccc(Cl)cc2)O[C@H]1CO	x	-0.6	x	x	x	x	x	x
COc1ccc(C(=O)c2ccccc2)cc1	13.0	x	7.5	10.3	-0.1	-3.8	x	x
CCC(C)[C@H](NC(=O)NCc1ccccc1)C(=O)O (stereo partly specified)	-4.1	2.8	-6.3	3.9	x	-0.2	x	x
C[C@@H](NC(=O)C[C@H]1C[C@H]2c3cc(NC(=O)C4CCOCC4)ccc3O[C@H]2[C@H](CO)O1)c1ccccc1	x	-1.8	x	x	x	x	x	x
CC1(C)CC(=O)C=C(c2ccc(OC(F)(F)F)cc2)C1	22.0	-3.6	x	x	-4.3	-0.9	x	x
Cc1cccc(S(=O)(=O)N2C[C@@H]3[C@H](c4ccccc42)[C@H](CO)N3C(=O)CC2CC2)c1	x	-3.5	x	x	x	x	x	x
CCOc1ccc(-c2nnc(NC(=O)Cc3cc(OC)c(OC)c(OC)c3)o2)cc1	17.7	7.4	-3.6	13.1	0.2	8.4*	0.4	4.0
Cc1cc2nc(/C=C/c3cccnc3)[nH]c2cc1C	x	8.0	-3.4	7.5	0.4	8.7*	16.0*	26.7*
SMILES	MITF TRPM1 HTS	esBAF inh	HSF1 inhib	HSF-1 act	Wnt act	SMARCA2 activ	SMARCA2 conf	VP16 Luc act
CC(C)C(=O)Nc1cccc(NC(=O)c2ccc(Cl)cc2Cl)c1	-3.3	x	-3.3	9.6	15.5	8.5*	0.0	2.7
CO[C@@H]1CN(C)C(=O)c2cc(NC(=O)Cc3ccccc3)ccc2OC[C@@H](C)N(C(C)=O)C[C@H]1C	x	2.0	x	x	x	x	x	x
c1ccc2c(c1)C1=NCCN1c1ccccc1-2	x	x	x	x	11.4	23.8*	371.5*	3.6
O=C1/C(=C\c2ccccc2)SC(=S)N1CCC(=O)N1CCCCC1CCO (stereo unspecified)	10.3	-11.7	6.8	3.7	0.9	-0.6	x	x
COc1ccc(NS(=O)(=O)/C=C/c2ccccc2)cc1	5.7	x	-4.9	13.2	x	8.6*	-1.9	1.5
Cc1cccnc1NC(=O)COc1ccc2oc3c(c2c1)CCCC3	37.5	8.0	-1.3	12.2	2.5	0.6	x	x
C[C@@H]1CCCCO[C@@H](CN(C)Cc2ccc(C(F)(F)F)cc2)[C@H](C)CN([C@H](C)CO)C(=O)c2cc(NS(=O)(=O)c3ccccc3)ccc2O1	x	-1.3	x	x	x	x	x	x
CC(=NO)c1ccc2c(c1)Cc1cc([N+](=O)[O-])ccc1-2	-3.0	x	-60.9	-60.9	-2.6	11.6*	7.8	4.9
CC(=O)c1cccc(NC(=O)N2CCc3ccccc3C2)c1	68.1	u	-12.5	-10.6	x	8.2*	4.2	7.8*
Cc1cc(C(=O)NCc2ccccc2)no1	-7.2	1.5	1.8	2.6	-0.3	-1.1	x	x
COc1ccc(NC(=O)N(C)C[C@@H]2Oc3ccc(NC(=O)Nc4ccc(C(F)(F)F)cc4)cc3CC(=O)N([C@@H](C)CO)C[C@H]2C)cc1	x	2.9	x	x	x	x	x	x
O=C(CNS(=O)(=O)c1ccc(Br)s1)NCc1ccc(F)cc1	x	-0.4	3.0	31.2	-2.4	-2.0	x	x
COc1ccc(N2C(=O)C3C(C2=O)C(C(=O)c2ccc(Cl)cc2)N2CCCC32)cc1 (stereo unspecified)	x	x	8.1	32.3	5.1	12.3*	2.2	-1.4
CCn1c2ccccc2c2nnc(SCc3ccccc3)nc21	x	9.8	3.7	6.4	-5.0	8.2*	-1.6	-1.2
COc1ccc(C(=O)Nc2ccccc2C(=O)N/N=C/c2ccncc2)cc1OC	x	x	8.4	24.1	25.6	8.5*	17.6*	6.0*
CCOc1ccc2cc(C(=O)c3ccccc3)c(=O)oc2c1	33.5	x	x	x	-0.3	1.6	x	x
Cc1ccc(NC(=S)N2CCC(c3ccccc3)C2)c(Cl)c1 (stereo unspecified)	60.6	x	-4.1	1.2	42.1*	8.8*	4.1	9.3*
CN(C)C(=O)C[C@H]1C[C@@H]2c3cc(NC(=O)c4ccc5c(c4)OCO5)ccc3O[C@@H]2[C@H](CO)O1	x	-1.6	x	x	x	x	x	x
COc1cccc(C(=O)Nc2cccc3ccccc23)c1OC	x	16.9	-2.4	-1.7	1.5	-2.0	x	x
